Test results as given in the supplement of paper PMC10849652.
About 8,800 targets were measured; listed, in parts, are those with a hit and a random draw of the rest. About 0.5% of all pairs of compound and target were hits. Unmarked numbers belong to inactive results.

UniProt P08651, sequence (P08651 whole entry, looked up): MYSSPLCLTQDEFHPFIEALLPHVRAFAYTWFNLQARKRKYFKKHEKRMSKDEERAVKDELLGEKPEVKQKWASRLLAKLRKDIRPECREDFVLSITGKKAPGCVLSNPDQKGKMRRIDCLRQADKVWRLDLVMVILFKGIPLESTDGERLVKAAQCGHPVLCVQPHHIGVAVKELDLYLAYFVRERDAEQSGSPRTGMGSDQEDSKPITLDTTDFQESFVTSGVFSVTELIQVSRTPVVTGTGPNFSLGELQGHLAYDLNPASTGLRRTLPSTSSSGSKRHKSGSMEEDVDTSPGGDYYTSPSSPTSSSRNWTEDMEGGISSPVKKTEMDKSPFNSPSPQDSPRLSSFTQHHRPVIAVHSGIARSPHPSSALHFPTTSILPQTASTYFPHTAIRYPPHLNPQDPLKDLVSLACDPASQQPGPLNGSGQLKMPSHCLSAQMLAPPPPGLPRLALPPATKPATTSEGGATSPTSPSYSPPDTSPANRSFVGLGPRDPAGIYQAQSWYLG
UniProt Q96NT1, sequence (Q96NT1 whole entry, looked up): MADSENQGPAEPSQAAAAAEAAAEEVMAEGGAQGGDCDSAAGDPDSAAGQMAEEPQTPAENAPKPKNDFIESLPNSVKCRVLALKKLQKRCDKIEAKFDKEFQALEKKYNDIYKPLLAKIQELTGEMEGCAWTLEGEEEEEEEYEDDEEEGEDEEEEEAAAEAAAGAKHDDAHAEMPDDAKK
UniProt Q9UBD5, sequence (Q9UBD5 whole entry, looked up): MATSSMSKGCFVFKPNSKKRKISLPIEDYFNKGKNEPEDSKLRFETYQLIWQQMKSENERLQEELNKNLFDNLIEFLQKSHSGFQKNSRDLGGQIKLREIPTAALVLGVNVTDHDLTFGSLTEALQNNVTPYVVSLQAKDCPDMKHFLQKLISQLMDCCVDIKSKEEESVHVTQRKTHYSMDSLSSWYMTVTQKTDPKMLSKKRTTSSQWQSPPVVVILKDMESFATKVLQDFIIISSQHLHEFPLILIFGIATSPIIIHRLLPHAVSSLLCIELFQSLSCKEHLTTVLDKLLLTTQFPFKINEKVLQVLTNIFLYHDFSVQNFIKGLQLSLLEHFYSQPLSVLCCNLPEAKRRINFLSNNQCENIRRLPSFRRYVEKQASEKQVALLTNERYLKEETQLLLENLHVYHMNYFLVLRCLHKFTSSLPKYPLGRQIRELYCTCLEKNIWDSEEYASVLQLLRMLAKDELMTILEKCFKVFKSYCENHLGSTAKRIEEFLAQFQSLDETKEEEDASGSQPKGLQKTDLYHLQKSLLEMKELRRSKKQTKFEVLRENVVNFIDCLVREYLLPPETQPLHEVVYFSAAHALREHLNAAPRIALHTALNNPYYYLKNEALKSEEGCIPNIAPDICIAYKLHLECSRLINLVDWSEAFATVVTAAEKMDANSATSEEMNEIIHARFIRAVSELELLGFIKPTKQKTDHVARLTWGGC
UniProt O00483, sequence (O00483 whole entry, looked up): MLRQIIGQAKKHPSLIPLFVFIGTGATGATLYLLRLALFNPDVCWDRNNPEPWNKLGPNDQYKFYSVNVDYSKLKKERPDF
UniProt Q8IXH7, sequence (Q8IXH7 whole entry, looked up): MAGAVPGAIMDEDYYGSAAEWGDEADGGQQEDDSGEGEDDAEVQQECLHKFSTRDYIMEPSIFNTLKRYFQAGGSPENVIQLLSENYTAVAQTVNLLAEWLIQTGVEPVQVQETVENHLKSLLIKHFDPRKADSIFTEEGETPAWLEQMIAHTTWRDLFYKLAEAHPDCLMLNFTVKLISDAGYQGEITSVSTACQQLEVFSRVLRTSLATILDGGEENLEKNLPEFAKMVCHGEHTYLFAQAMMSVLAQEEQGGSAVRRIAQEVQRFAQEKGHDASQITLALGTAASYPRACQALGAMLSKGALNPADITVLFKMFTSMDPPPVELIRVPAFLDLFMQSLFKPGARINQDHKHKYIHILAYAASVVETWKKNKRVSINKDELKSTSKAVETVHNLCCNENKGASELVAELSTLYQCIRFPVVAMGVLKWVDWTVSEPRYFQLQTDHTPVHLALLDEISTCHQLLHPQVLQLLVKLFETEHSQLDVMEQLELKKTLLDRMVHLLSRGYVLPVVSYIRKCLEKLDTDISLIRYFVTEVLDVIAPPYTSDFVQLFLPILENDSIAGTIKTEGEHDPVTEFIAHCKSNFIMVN
UniProt Q8TDX7, sequence (Q8TDX7 whole entry, looked up): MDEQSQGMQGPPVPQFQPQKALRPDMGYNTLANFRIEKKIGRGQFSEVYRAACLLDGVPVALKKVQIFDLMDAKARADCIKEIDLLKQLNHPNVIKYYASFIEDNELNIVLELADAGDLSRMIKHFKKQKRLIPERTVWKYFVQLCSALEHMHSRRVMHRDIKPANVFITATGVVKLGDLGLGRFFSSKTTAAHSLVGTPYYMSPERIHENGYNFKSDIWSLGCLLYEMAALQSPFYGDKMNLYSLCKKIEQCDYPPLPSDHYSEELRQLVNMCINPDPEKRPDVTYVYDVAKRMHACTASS
UniProt O76041, sequence (O76041 whole entry, looked up): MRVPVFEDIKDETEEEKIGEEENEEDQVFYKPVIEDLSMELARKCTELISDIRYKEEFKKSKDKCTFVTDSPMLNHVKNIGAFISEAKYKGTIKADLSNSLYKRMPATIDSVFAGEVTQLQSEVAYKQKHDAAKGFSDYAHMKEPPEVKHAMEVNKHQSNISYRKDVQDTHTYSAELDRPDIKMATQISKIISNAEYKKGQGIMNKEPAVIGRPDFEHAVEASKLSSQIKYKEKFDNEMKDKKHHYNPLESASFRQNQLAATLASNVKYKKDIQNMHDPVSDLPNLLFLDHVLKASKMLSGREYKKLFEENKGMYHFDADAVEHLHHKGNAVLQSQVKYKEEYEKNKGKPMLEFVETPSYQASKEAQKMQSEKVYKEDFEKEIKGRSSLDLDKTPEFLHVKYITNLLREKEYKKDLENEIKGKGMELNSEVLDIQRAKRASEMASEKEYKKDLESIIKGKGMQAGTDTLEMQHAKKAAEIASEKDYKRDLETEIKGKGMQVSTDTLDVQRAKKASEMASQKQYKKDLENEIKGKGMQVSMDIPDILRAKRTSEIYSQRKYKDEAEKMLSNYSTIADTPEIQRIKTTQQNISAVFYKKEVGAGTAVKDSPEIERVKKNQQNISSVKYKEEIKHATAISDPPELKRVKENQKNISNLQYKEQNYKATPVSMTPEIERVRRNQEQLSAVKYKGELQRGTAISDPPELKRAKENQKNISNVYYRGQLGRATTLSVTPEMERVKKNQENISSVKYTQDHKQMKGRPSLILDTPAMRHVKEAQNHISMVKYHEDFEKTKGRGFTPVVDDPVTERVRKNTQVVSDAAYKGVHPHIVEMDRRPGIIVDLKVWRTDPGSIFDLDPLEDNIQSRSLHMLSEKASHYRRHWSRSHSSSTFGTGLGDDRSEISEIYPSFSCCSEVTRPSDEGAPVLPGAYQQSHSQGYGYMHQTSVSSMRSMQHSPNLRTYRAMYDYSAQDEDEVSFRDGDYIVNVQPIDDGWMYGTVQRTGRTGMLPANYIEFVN
UniProt Q13416, sequence (Q13416 whole entry, looked up): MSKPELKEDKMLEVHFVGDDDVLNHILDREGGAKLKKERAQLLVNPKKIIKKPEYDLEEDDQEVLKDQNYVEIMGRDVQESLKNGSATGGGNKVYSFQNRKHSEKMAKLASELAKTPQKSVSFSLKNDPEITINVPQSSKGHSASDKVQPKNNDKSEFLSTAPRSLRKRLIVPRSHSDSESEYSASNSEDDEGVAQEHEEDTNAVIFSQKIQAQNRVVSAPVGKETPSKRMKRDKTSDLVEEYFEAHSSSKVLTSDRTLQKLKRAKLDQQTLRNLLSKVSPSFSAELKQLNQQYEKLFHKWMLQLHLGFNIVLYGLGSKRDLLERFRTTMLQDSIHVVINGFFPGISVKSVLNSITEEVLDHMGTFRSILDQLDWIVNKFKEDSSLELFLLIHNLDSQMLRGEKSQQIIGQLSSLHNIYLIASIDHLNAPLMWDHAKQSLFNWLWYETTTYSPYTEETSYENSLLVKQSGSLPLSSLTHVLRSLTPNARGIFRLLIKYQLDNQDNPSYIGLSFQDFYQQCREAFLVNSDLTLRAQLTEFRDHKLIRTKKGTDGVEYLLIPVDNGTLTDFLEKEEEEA
UniProt Q9H857, sequence (Q9H857 whole entry, looked up): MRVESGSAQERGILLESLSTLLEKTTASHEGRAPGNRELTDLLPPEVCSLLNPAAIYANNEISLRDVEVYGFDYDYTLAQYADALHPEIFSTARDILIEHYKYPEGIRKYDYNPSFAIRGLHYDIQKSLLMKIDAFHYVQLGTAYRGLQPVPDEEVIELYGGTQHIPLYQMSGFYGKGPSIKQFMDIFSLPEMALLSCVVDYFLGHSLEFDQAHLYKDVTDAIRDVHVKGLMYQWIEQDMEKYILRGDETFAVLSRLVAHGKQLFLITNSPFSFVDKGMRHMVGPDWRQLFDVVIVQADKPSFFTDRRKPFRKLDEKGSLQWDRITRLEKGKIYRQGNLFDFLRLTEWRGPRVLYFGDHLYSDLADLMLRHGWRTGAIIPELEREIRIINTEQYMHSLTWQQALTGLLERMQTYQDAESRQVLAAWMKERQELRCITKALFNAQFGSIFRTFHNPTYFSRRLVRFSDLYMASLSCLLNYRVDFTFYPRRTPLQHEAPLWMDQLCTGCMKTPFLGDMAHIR
UniProt Q4G0N4, sequence (Q4G0N4 whole entry, looked up): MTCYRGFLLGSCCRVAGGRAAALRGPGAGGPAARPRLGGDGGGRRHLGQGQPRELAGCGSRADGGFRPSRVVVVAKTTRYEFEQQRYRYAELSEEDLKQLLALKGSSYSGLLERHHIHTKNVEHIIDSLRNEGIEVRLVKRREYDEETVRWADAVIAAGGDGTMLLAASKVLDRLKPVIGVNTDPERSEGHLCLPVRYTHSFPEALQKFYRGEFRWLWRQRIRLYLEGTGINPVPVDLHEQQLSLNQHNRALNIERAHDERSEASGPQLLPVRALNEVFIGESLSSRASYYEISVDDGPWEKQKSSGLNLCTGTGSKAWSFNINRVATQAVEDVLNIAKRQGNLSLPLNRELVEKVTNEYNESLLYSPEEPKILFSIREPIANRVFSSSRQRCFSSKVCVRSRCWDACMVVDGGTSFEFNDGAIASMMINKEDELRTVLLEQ

What follows are targets tested with Cc1ccc(-n2nc(C(C)(C)C)cc2NC(=O)Nc2ccc(OCCN3CCOCC3)c3ccccc23)cc1 [doramapimod] (assay: log2 fold change, soluble protein after heating vs DMSO (PISA); higher = thermal stabilisation; K562 lysate, 10 uM; active = over 0.2 and 3.5 SD of the protein, either way, in both replicates (recomputed)).
Method in brief: (§1)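 Soluble protein was defined as the supernatant remaining after 21,000xg for 90 min, following pooling of heated aliquots and adjustment to 0.5% NP-40 at 4°C. Before that, crude K562 extract at 1 mg/mL protein in PBS pH 7.4 with 1 mM MgCl2 was treated with 10 μM compound for 30 min and heated for 3 min across 48°C-58°C. Quantification used TMTpro 16plex LC-MS/MS with channel sums equalised, and values are log-two fold changes in thermal stability relative to solvent controls from duplicates.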
Work on NTPCR (UniProt Q9BSD7) yielded a log2 fold change of 0.011.
MTHFD1L (UniProt B7ZM99) was tested, and the log2 fold change was 0.035.
NOA1 (UniProt Q8NC60) was tested, and the log2 fold change was 0.021.
In the case of NT5DC2 isoform 2 (UniProt Q9H857), the log2 fold change is reported as -0.029.
In the case of OTUD7B (UniProt Q6GQQ9), the log2 fold change is reported as -0.012.
NADK2 (UniProt Q4G0N4) was tested, and the log2 fold change was -0.002.
NTMT1 (UniProt Q9BV86) was tested, and the log2 fold change was 0.025.
OSGEP (UniProt Q9NPF4) showed a log2 fold change of -0.035.
NDUFA4 (UniProt O00483) gave a log2 fold change of 0.02.
For NUB1 (UniProt Q9Y5A7), the log2 fold change was -0.023.
Target NFATC2 (UniProt Q13469) has a log2 fold change of 0.059.
For ORC2 (UniProt Q13416), the log2 fold change was -0.007.
NELFCD (UniProt Q8IXH7) was tested, and the log2 fold change was 0.045.
NMRAL1 (UniProt Q9HBL8) gave a log2 fold change of 0.036.
Work on PAIP2 (UniProt Q9BPZ3) yielded a log2 fold change of 0.043.
NCAPD2 (UniProt Q15021) gave a log2 fold change of 0.011.
NEDD8 (UniProt Q15843) gave a log2 fold change of -0.049.
Target NFIC (UniProt P08651) has a log2 fold change of 0.139.
Target NELFA (UniProt Q9H3P2) has a log2 fold change of 0.022.
NLRP2 (UniProt Q9NX02) showed a log2 fold change of 0.051.
Work on OSBPL6 isoform 5 (UniProt Q9BZF3) yielded a log2 fold change of 0.005.
In the case of MTCH2 (UniProt Q9Y6C9), the log2 fold change is reported as 0.024.
Work on NAA38 isoform 2 (UniProt Q9BRA0) yielded a log2 fold change of -0.088.
Target NAP1L5 (UniProt Q96NT1) has a log2 fold change of -0.171.
MT-ND1 (UniProt P03886) was tested, and the log2 fold change was 0.041.
For NFATC2IP (UniProt Q8NCF5), the log2 fold change was 0.001.
For MYCBP (UniProt Q99417), the log2 fold change was 0.008.
With NIT2 (UniProt Q9NQR4) the log2 fold change was -0.023.
For NEBL (UniProt O76041), the log2 fold change was -0.006.
For NFKBIB (UniProt Q15653), the log2 fold change was 0.024.
Work on NEK7 (UniProt Q8TDX7) yielded a log2 fold change of 0.016.
In the case of NCOR1 (UniProt O75376), the log2 fold change is reported as -0.034.
Target ORC3 isoform 2 (UniProt Q9UBD5) has a log2 fold change of -0.009.
In the case of NCK1 (UniProt P16333), the log2 fold change is reported as 0.03.
Work on NFATC1 (UniProt O95644) yielded a log2 fold change of 0.017.

Each target was assayed with Cc1ccc(NC(=O)c2ccc(CN3CC[C@H](N(C)C)C3)c(C(F)(F)F)c2)cc1Nc1nccc(-c2cncnc2)n1 [bafetinib] in the same assay as above.
Method in brief: as §1
Target NTPCR (UniProt Q9BSD7) has a log2 fold change of -0.044.
Target MTHFD1L (UniProt B7ZM99) has a log2 fold change of -0.054.
In the case of NOA1 (UniProt Q8NC60), the log2 fold change is reported as -0.221.
NT5DC2 isoform 2 (UniProt Q9H857) gave a log2 fold change of -0.027.
Target OTUD7B (UniProt Q6GQQ9) has a log2 fold change of -0.003.
NADK2 (UniProt Q4G0N4) was tested, and the log2 fold change was 0.01.
NTMT1 (UniProt Q9BV86) gave a log2 fold change of 0.025.
For OSGEP (UniProt Q9NPF4), the log2 fold change was -0.008.
NDUFA4 (UniProt O00483) showed a log2 fold change of 0.
Work on NUB1 (UniProt Q9Y5A7) yielded a log2 fold change of -0.047.
NFATC2 (UniProt Q13469) was tested, and the log2 fold change was -0.02.
Target ORC2 (UniProt Q13416) has a log2 fold change of -0.034.
Work on NELFCD (UniProt Q8IXH7) yielded a log2 fold change of -0.105.
With NMRAL1 (UniProt Q9HBL8) the log2 fold change was 0.005.
PAIP2 (UniProt Q9BPZ3) showed a log2 fold change of 0.073.
NCAPD2 (UniProt Q15021) gave a log2 fold change of -0.036.
Target NEDD8 (UniProt Q15843) has a log2 fold change of -0.117.
In the case of NFIC (UniProt P08651), the log2 fold change is reported as -0.038.
In the case of NELFA (UniProt Q9H3P2), the log2 fold change is reported as -0.048.
With NLRP2 (UniProt Q9NX02) the log2 fold change was -0.023.
For OSBPL6 isoform 5 (UniProt Q9BZF3), the log2 fold change was 0.32.
For MTCH2 (UniProt Q9Y6C9), the log2 fold change was -0.04.
For NAA38 isoform 2 (UniProt Q9BRA0), the log2 fold change was -0.041.
Target NAP1L5 (UniProt Q96NT1) has a log2 fold change of 0.076.
Target MT-ND1 (UniProt P03886) has a log2 fold change of 0.022.
NFATC2IP (UniProt Q8NCF5) showed a log2 fold change of -0.169.
In the case of MYCBP (UniProt Q99417), the log2 fold change is reported as -0.018.
In the case of NIT2 (UniProt Q9NQR4), the log2 fold change is reported as 0.011.
Target NEBL (UniProt O76041) has a log2 fold change of -0.037.
Target NFKBIB (UniProt Q15653) has a log2 fold change of -0.049.
Target NEK7 (UniProt Q8TDX7) has a log2 fold change of -0.026.
Target NCOR1 (UniProt O75376) has a log2 fold change of -0.028.
ORC3 isoform 2 (UniProt Q9UBD5) gave a log2 fold change of -0.046.
NCK1 (UniProt P16333) showed a log2 fold change of -0.033.
Work on NFATC1 (UniProt O95644) yielded a log2 fold change of -0.043.
